High-throughput results (PubChem BioAssay)
A3A deaminase: inhibitors of human APOBEC3A DNA deaminase; recombinant A3A, FAM/TAMRA ssDNA deamination fluorescence; inhibition, % at 20 µM; hit rate 0.41% among 330,000; AID 493011;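 active = at least 40% inhibition at 20 µM here, with at most 30% in a related deaminase screen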;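 also: plate controls were A3A with DMSO for no effect and wells lacking A3A enzyme for full effect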
Target sequence (P31941 whole entry, looked up): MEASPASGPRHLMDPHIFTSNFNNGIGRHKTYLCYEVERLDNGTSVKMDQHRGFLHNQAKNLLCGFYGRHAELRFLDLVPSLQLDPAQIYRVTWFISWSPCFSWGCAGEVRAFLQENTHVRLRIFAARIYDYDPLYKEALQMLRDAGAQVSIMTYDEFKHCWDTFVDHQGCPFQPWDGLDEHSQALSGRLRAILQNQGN
PolyA inh: blocks polyadenylation in yeast reporter cells; S. cerevisiae SKY197-pL101 polyadenylation reporter, beta-gal luminescence; efflux-impaired pdr1/pdr3 knockout yeast; score 100 = 6 SD above DMSO; activity score, % at 12 µM; hit rate 0.02% among 300,000;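 active = lowest replicate activity score at least 50, where 100 means six control SD above control mean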;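 also: yeast exposed to compound for 9 h at 30 °C; higher score means more reporter readthrough which indicates perturbed polyadenylation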
NALP1 yeast inh: NALP1 inhibition; AID 2071; S. cerevisiae NALP1/ASC/caspase-1 growth, X-gal OD620, 72 h; hit rate 0.61% among 280,000; inhibition, % at 10 µM; in the data active = inhibition mostly above about 24%, no sharp cut-off; inactive = mostly below about 32%
APOBEC3G inh: blocks human APOBEC3G single-stranded DNA deamination; hit rate 0.28% among 330,000; recombinant A3G, ssDNA deamination FAM/TAMRA fluorescence; AID 493012; inhibition, % at 20 µM; Q9HC16;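 active = inhibition of at least 40% at 20 µM, with no more than 30% in the related APOBEC3A deaminase screen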;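 also: plate controls were DMSO wells with A3G for no effect and wells lacking A3G enzyme for full effect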
Target sequence (Q9HC16 whole entry, looked up): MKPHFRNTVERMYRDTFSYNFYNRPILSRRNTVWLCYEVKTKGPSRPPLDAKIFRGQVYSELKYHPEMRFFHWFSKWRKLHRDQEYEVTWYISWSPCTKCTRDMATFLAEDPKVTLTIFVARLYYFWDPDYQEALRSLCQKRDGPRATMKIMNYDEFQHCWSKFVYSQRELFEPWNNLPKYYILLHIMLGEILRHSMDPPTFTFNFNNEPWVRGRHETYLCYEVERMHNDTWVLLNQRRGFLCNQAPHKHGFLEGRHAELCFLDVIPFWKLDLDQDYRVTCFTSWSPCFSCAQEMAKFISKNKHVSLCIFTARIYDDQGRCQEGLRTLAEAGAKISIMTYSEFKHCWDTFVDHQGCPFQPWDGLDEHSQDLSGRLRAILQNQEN
A3G conf: APOBEC3G (human) deaminase inhibition, confirmed. recombinant A3G ssDNA deaminase, UDG/FAM-TAMRA fluorescence. AID 493152. shares compounds with APOBEC3G inh. inhibition, % at 20 µM. hit rate 72% among 890;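 active = inhibition reaching a set limit in any replicate at 20 µM, the limit being 80% of the first screen's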
UDG ctr A3G: inhibits E. coli UDG, flagging false APOBEC3G inhibitors. UDG counterscreen, FAM/TAMRA oligo fluorescence. inhibition, % at 20 µM. shares compounds with APOBEC3G inh. 710 tested, under 10 active;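 active = compounds giving 40% or more inhibition at 20 µM in any one of the three replicates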;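 also: plate controls were DMSO wells with UDG and oligo for no effect and DMSO wells lacking both for full effect; inhibitors lower the FAM signal released by uracil excision and alkaline cleavage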
Active calls of the source: *; / = not tested or not shown; ! = not confirmed by another sample. Shown are actives, neighbours in structure and some others; about 1.2% of the full set was active somewhere.

SMILES	A3A deaminase	PolyA inh	NALP1 yeast inh	APOBEC3G inh	A3G conf	UDG ctr A3G
C[C@H](NC(=O)c1nc[nH]c1C(=O)N1CCNCC1)C(=O)OC(C)(C)C	-3.9	-6.6	/	-9.9	/	/
O=S(=O)(NC1C2CC3CC(C2)CC1C3)c1ccc(F)cc1 (stereo not given)	-1.4	/	/	-6.6	/	/
NC(=S)N=Nc1ccc(NN=C(N)N)cc1	5.6	-18.7	6.5	45.4*	46.3*	/
CC(NC(=O)/C(C#N)=C/c1ccco1)c1ccccc1 (stereo not given)	0.8	11.3	/	-7.4	/	/
CS(=O)(=O)c1ccc(C(=O)OCC(=O)NCc2cccs2)cc1[N+](=O)[O-]	-0.3	/	/	-3.5	/	/
Cn1c(N)nc2nc(CCc3ccccc3)c(=O)[nH]c2c1=O	5.1	-6.0	20.7	-7.9	/	/
COc1ccc(NCc2cc(=O)[nH]c3ccccc23)cc1	-6.2	-4.5	25.7	11.3	/	/
O=[N+]([O-])c1ccc(N2CCN(C(=S)c3cccc([N+](=O)[O-])c3)CC2)cc1	1.3	7.0	/	65.7*	69.9*	-1.8
O=C(Nc1ccccc1Cl)C1Cc2ccccc2O/C1=N\O (stereo not given)	1.5	-18.0	2.9	-1.4	/	/
Cc1[nH]c(=S)c(C#N)c2c1CCCC2	-4.7	17.6	-2.4	50.2*	82.9*	-2.0
Cc1nnc(NC(=O)C2CC(=O)N(c3ccc4c(c3)OCCO4)C2)s1 (stereo not given)	-0.1	/	/	-4.5	/	/
CC1CC1C(=O)OCC(=O)NCc1ccccc1 (stereo not given)	-5.2	/	/	-5.0	/	/
CCC(CC)C(=O)c1c[nH]c(C(=O)N2CCN(c3ccc(OC)cc3)CC2)c1	-5.6	5.8	-20.5	48.5*	-1.6	-5.2
C/C(=N\NC(=O)c1cccc(N/N=C(\C)c2ccco2)c1)c1ccco1	/	1.9	-10.7	/	/	/
c1ccc(-c2nn3c(Cn4cnc5ccccc54)nnc3s2)cc1	10.5	1.5	28.7	48.9*	43.5*	3.4
CC(C)CCNC(=O)CCCOc1ccccc1	-5.5	-2.4	1.9	-8.7	/	/
CCNC(=O)NC(=O)C(C)OC(=O)c1ccc(-n2nc(SC)sc2=S)cc1 (stereo not given)	0.4	-10.3	21.3	-1.8	/	/
Cc1ccc(NC2Sc3ccccc3NC2=O)cc1 (stereo not given)	-3.8	15.2	24.5	51.5*	20.8	-1.4
CC(=O)NC(=S)NNC(=O)C(c1ccccc1)c1ccccc1	2.1	-17.4	-18.9	46.1*	41.3*	-4.3
Clc1ccc(Cl)c(-c2nn3c(Cn4cnc5ccccc54)nnc3s2)c1	12.6	-1.8	/	-2.2	/	/
S=c1[nH]nc(COc2ccccc2)n1/N=C/c1ccco1	-4.0	7.3	-37.7	58.9*	71.4*	-2.3
Cc1ccc(Cn2c(=S)[nH]c3ccc(N4CCOCC4)cc3c2=O)o1	9.5	-6.5	9.9	58.8*	75.5*	/
S=c1[nH]nc(Nc2ccccc2Cl)s1	-7.7	-11.4	14.1	45.4*	65.8*	1.0
CC1(C)Cc2c(sc3ncn4c(=S)[nH]nc4c23)CO1	0.1	-8.6	-2.5	41.6*	74.0*	-3.0
N#CC1=C2SCN(c3ccccc3)CN2C(=O)CC1c1cccs1 (stereo not given)	6.9	8.2	10.1	48.1*	55.4*	-2.3
SMILES	A3A deaminase	PolyA inh	NALP1 yeast inh	APOBEC3G inh	A3G conf	UDG ctr A3G
COc1ccc(OC)c(C(=O)c2coc3ccc(OC(C)=O)cc23)c1	1.0	-22.5	32.1	78.9*	-1.8	/
COc1ccc(Cc2n[nH]c(=S)n2N)cc1OC	0.6	-4.2	-19.5	60.9*	57.9*	0.2
CC(=O)NC(Cc1c[nH]c2ccccc12)C(=O)N1CCN(S(=O)(=O)c2ccccc2)CC1 (stereo not given)	1.1	/	/	-2.9	/	/
c1ccc(-c2nn3c(Cn4nnc5ccccc54)nnc3s2)cc1	1.4	-14.9	-0.4	45.5*	41.3*	-4.3
Nn1c(Cc2ccc(Br)cc2)n[nH]c1=S	-3.9	10.9	-41.3	50.6*	80.4*	-2.6
CC(=O)c1ccc(NC(=O)c2ccc(NC(=O)c3ccco3)cc2)cc1	16.3	7.0	9.2	56.8*	56.6*	1.6
Nn1c(Cc2cccc3ccccc23)n[nH]c1=S	-4.9	/	-17.1	47.3*	82.2*	-2.5
CCN(CC)S(=O)(=O)c1ccc2c(c1)nc(SCC(=O)N1CCOCC1)n2-c1ccccc1OC	6.8	0.6	11.9	43.8*	-0.3	/
Cc1cccc(C)c1OCC(O)CN1CCN(c2ccccn2)CC1 (stereo not given)	-4.0	27.6	-4.5	-7.3	/	/
C=CCNC(=O)CSc1nc2ccccc2c(=O)n1CCc1ccc(OC)c(OC)c1	-7.2	-9.9	14.0	-7.6	/	/
COc1ccc(OC)c(-c2nnc(NC(=O)C(C)Sc3nncn3C)s2)c1 (stereo not given)	-3.5	6.3	/	-1.7	/	/
Cc1ccc(NC(=S)c2ccc3ccccc3n2)c(C)c1	2.6	17.5	-13.0	46.1*	21.7*	-5.2
Cc1n[nH]c(=S)n(/N=C/c2cccc([N+](=O)[O-])c2)c1=O	1.2	-11.9	-12.2	-4.5	/	/
COc1ccc(NC(=S)c2ccc3ccccc3n2)cc1	-0.8	-2.0	-15.3	62.3*	62.5*	-4.1
CC1(C)S[C@@H]2[C@H](NC(=O)[C@H](N)c3ccccc3)C(=O)N2[C@H]1C(=O)O	5.8	-1.6	14.5	74.6*!	42.1*	1.4
O=C(CN1CCN(C(=O)c2ccco2)CC1)Nc1ccc(F)cc1F	-1.9	-1.3	19.4	-1.1	/	/
CC(C)(C)n1ncc2c(=O)n(Cc3ccccc3Br)cnc21	-3.7	/	/	-11.6	/	/
Cc1ccc(S(=O)(=O)NNc2ccccc2)cc1	4.2	2.2	-4.2	67.6*	65.7*	/
S=c1[nH]nc(-c2ccccc2)n1/N=C/c1cccs1	1.4	-9.6	10.2	43.9*	57.7*	-3.0
CCOc1ccc(Cc2n[nH]c(=S)n2N)cc1	-3.8	6.7	6.9	29.0	/	/
COc1ccc(CCNC(=O)CN(c2ccc(OC)c(OC)c2)S(=O)(=O)c2ccccc2)cc1OC	-1.7	-0.2	13.8	-8.5	/	/
CCCCCCCCn1c2c(c(=N)c3ccccc31)CCC2	0.5	-18.7	6.5	-5.9	/	/
O=C(Nc1nnc(-c2ccncc2)o1)c1ccc(Br)s1	-0.2	17.7	8.1	-4.3	/	/
CCN(CC)CC(=O)c1c(N)n(Cc2ccccc2)c(=O)n(C)c1=O	6.9	-7.2	8.7	0.0	/	/
COC(=O)C1=C(C(=O)OC)SC2(S1)C(C(=O)OC)=C(C(=O)OC)SC1=C2c2cc(C)ccc2NC1(C)C	1.1	-9.2	-11.4	44.7*	40.1*	-2.6
